The record followed here is paper PMC4336329 (PLoS ONE, 2015).

Each structure is given as a SMILES string. About 2,200 (0.71%) of roughly 310,000 compounds showed an effect of 50% or more. Effects have a minus sign here. The sample holds strong results, similar compounds and a random draw of the others, so the mix is not that of the screen.

In this assay the target is human ether-à-go-go-related gene (hERG) potassium channel (human, UniProt Q12809). Briefly: primary screen, population patch clamp on CHO cells stably expressing hERG; higher = less effect of the substance.
Sequence of human ether-à-go-go-related gene (hERG) potassium channel (Q12809 whole entry, looked up): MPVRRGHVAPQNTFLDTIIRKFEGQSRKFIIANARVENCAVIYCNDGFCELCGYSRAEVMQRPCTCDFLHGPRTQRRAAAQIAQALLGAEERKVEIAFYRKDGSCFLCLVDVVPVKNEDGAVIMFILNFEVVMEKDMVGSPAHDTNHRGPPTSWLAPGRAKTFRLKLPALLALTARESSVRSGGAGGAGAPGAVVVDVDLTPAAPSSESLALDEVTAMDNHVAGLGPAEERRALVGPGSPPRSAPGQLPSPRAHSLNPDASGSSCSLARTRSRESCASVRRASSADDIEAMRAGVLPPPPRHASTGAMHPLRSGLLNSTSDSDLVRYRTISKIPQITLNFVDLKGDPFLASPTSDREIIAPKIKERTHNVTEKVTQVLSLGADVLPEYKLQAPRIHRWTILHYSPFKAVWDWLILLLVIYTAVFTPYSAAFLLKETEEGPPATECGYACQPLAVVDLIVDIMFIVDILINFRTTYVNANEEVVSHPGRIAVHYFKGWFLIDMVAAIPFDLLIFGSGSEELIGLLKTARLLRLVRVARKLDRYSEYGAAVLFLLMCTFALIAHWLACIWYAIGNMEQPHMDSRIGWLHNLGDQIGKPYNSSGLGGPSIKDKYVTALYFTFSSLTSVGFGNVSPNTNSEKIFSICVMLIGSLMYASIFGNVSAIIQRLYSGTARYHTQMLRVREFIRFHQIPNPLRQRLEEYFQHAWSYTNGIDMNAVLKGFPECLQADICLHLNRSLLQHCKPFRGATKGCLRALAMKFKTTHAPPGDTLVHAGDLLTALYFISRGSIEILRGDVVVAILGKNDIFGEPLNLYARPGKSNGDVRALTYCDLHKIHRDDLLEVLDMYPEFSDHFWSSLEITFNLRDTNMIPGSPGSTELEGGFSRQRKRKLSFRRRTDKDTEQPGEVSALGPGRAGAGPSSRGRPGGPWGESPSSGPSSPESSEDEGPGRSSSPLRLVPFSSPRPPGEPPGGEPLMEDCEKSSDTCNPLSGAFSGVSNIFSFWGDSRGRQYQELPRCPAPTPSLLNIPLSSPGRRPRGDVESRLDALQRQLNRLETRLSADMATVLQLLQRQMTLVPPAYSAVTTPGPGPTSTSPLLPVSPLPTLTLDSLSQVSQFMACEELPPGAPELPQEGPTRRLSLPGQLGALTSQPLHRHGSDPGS
For `COC(=O)C(C(=O)Nc1cccc(Cl)c1C)C1CCCC1` (stereo not shown), the “hERG current change (%, negative = inhibition) at 1uM” value is reported as 5.04%. As to `Cc1ccccc1NC(=O)CN1CCN(Cc2ccccc2)CC1`, the “hERG current change (%, negative = inhibition) at 1uM” value was 1.75%. As for `COc1cccc(NC(=O)C2c3cc(OC)c(OC)cc3C(=O)N(C)C2c2cccnc2)c1` (stereo not shown), the “hERG current change (%, negative = inhibition) at 1uM” value is reported as 1.83%. With `CCn1cc(C(=O)NCCCN2CC(C)CC(C)C2)c(=O)c2cc(S(=O)(=O)N(C)C3CCCCC3)ccc21` (stereo not shown), the “hERG current change (%, negative = inhibition) at 1uM” value is on record as -91.4%. Take `C=CCn1c(SCC(=O)Nc2cccnc2Cl)nnc1-c1ccc(C(C)(C)C)cc1`: the “hERG current change (%, negative = inhibition) at 1uM” value stood at 9.68%. With `CCCOC(=O)c1cc(-c2ccc(C=O)o2)ccc1Cl` the figure was 3.2%; with `Cc1nc2ccccc2n1CCc1nc2c3ccccc3nc(SCC#N)n2n1`, -0.451%; with `O=C(/C=C/c1ccccc1Cl)N1CCN(c2ncccn2)CC1`, 7.12%. For `COc1cc(C)ccc1OCCCOc1ccccc1Br` the value was 12.3%; for `Cc1ccc(CNC(=O)COc2ccc3c(c2)CCC3)cc1`, -2.48%. In the case of `CN(CCOc1ccccc1)C(=O)C1CCC(=O)N(CCc2ccc(Cl)cc2)C1` (stereo not shown), the “hERG current change (%, negative = inhibition) at 1uM” value is -51.2%. For `Cc1cccn2c(=O)c3cc(C(=O)NC4CCCC4)c(=N)n(C4CCCC4)c3nc12` the value was -87%; for `CC(=O)c1coc2ccc(OCC(=O)O)cc12`, -0.294%. With `COc1ccc(OCCN2CCN(C(=O)c3ccc(OC(F)F)c(OC)c3)CC2)cc1`, the “hERG current change (%, negative = inhibition) at 1uM” value is given as -62.6%. As for `O=C(NCc1ccco1)C1CCCN(S(=O)(=O)c2ccc(-n3cnnn3)cc2)C1` (stereo not shown), the “hERG current change (%, negative = inhibition) at 1uM” value was -26.8%. With `N#Cc1ccc(CN2CCN(C(=O)CCNS(=O)(=O)c3ccc(F)c(F)c3)CC2)cc1` the figure was -62.3%; with `CCOc1nc(-c2ccccc2)ccc1-c1noc(-c2cccnc2)n1`, 7.07%; with `Cc1cc(NC(=O)CCC(=O)N(c2cccnc2)C(C(=O)NC2CCCC2)c2ccccc2F)no1` (stereo not shown), 8.56%.

For `O=C(Nc1c(C(=O)N2CCC(N3CCCCC3)CC2)oc2ccccc12)c1ccc(F)cc1`, the “hERG current change (%, negative = inhibition) at 1uM” value was determined as -47.7%.

Turning to `CCOC(=O)/C(C#N)=N/Nc1ccccc1C#N`, the “hERG current change (%, negative = inhibition) at 1uM” value was 11.2%. Consider `CN1C(=O)/C(=C\c2cc(Br)cs2)c2ccccc21`, for which the “hERG current change (%, negative = inhibition) at 1uM” value amounted to 12.7%. Turning to `COc1ccc(CN2CCNC(=O)C2CC(=O)NCCc2nc(C)c3c(n2)CCC3)cc1C` (stereo not shown), the “hERG current change (%, negative = inhibition) at 1uM” value came to 32.9%. Take `CCN1CCN(c2nc(-c3cccnc3)nc3ccccc23)CC1.Cl`: the “hERG current change (%, negative = inhibition) at 1uM” value turned out to be -18.4%.

As to `Cc1ccc2nc(N3CCN(C)CC3)c(C#N)cc2c1`, the “hERG current change (%, negative = inhibition) at 1uM” value turned out to be -10%. With `NC(=O)c1nsc(C(=O)N(c2ccccc2F)C(C(=O)NCc2ccccc2)c2ccc(O)cc2)c1N` (stereo not shown) the figure was 8.51%; with `O=C(CSC(=S)N1CCCCC1)c1c(F)cccc1F`, 21.7%. In the case of `CC(C)Cc1ccc(CN2CCCC(NC(=O)c3ccnn3C)C2)cc1` (stereo not shown), the “hERG current change (%, negative = inhibition) at 1uM” value is on record as -50.4%. `N=c1c(S(=O)(=O)c2ccc(Cl)cc2)cc2c(=O)n3ccccc3nc2n1C1CCCC1`: the “hERG current change (%, negative = inhibition) at 1uM” value is on record as 13.9%.

With `O=C(COC(=O)CCc1ccccc1)NCc1ccccc1`, the “hERG current change (%, negative = inhibition) at 1uM” value was 12.3%. For the molecule `Cl.O.O=C(c1ccc(F)cc1)C1CCN(CCn2c(=S)[nH]c3ccccc3c2=O)CC1`, the “hERG current change (%, negative = inhibition) at 1uM” value is -77.7%. For `COc1cc(S(=O)(=O)Nc2ncn[nH]2)ccc1Cl` the value was 13.5%. Turning to `O=C(COc1ccc([N+](=O)[O-])cc1)N1CCc2ccccc2C1`, the “hERG current change (%, negative = inhibition) at 1uM” value stood at -15%.

In the case of `O=C(NCc1ccco1)C1CCN(c2nc3ccccc3n2Cc2ccccc2F)CC1`, the “hERG current change (%, negative = inhibition) at 1uM” value is recorded as -62.8%.

With `Cc1ccc(C(=O)NC2CCN(S(=O)(=O)c3ccc(F)cc3)CC2)cc1`, the “hERG current change (%, negative = inhibition) at 1uM” value worked out at 9.73%.

Turning to `O=C(OCc1ccc([N+](=O)[O-])cc1)C1CC(=O)N(c2ccccc2)C1` (stereo not shown), the “hERG current change (%, negative = inhibition) at 1uM” value is given as -36%. For `COC(=O)c1ccc(CN2CCC(CO)(Cc3ccc(OC)cc3)CC2)cc1` the value was -35.1%; for `COC(=O)c1ccccc1NC(=S)NC(=O)c1ccc2c(c1)OCO2`, 20.6%; for `Cc1nnsc1C(=O)NNC(=O)c1cccc2ccccc12`, 9.5%. For `CCOC(=O)C1CCN(C2CCN(C(=O)c3oc4c(F)cccc4c3C)CC2)CC1` the value was -67%; for `Cc1ccc(S(=O)(=O)NCCC(=O)OCC(=O)N(Cc2ccccc2)C(C)(C)C)cc1C`, -0.298%.
